# A selection: hits, their analogues and other compounds. The true share with any hit is near 11%.
# Vaccinia Venus = inhibitors of vaccinia virus (Venus reporter) | actives 0.46% (n = 330,000) | Vaccinia virus Venus reporter expression, fluorescence | Potency, µM (top dose mostly 36.5 µM), inactives show at the top dose activity change, negative = inhibition, usual class: inhibitors; calls by dose curve; tested in A549 cells; also: % is scaled to controls: 0 for no effect and ±100 for the full control effect; nearly all actives have a fitted effect of over 30% in size
# Pf growth 48h = inhibits P. falciparum growth in the first generation, 48 h. P. falciparum luciferase growth in erythrocytes, 48 h. Potency, µM (highest dose often 28.7 µM), inactives show at the highest dose activity change, negative = inhibition, most hits filed as inhibitors. actives 5.9% (n = 310,000); also: % is scaled to controls: 0 for no effect and ±100 for the full control effect
#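 Here the parasites carry a stable luciferase gene and grow inside erythrocytes in Albumax-based RPMI medium with compound for one erythrocytic cycle. Activity is scored as loss of luminescent signal.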
# Pf growth 96h = P. falciparum growth inhibition at 96 hour, primary screen for plastid delayed-death inhibitors; P. falciparum luciferase reporter growth, 96 h; Potency, µM (doses to about 28.7 µM), inactives show at the top dose activity change, negative = inhibition, hits mostly inhibitors; actives 6.9% (n = 320,000); also: % is scaled to controls: 0 for no effect and ±100 for the full control effect
#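 Two parasite generations (96 h, 37 C, 5% CO2) of compound exposure in infected erythrocytes (0.05% parasitemia, 2% hematocrit). Luciferase-reporter P. falciparum; decreased luminescence indicates inhibited growth, aimed at apicoplast-acting delayed death.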
# VACV mCherry inh = vaccinia inhibition (mCherry reporter). Vaccinia virus mCherry reporter infection, fluorescence. Potency, µM (doses to about 36.5 µM), for the others: at the highest dose activity change, negative = inhibition, usual class: inhibitors. actives 0.63% (n = 310,000); calls by dose curve; tested in A549 cells; also: % is scaled to controls: 0 for no effect and ±100 for the full control effect; nearly all actives have a fitted effect of over 35% in size
# HCV inh = inhibitors of hepatitis C virus infection; Huh7.5.1 HCVcc-Cre infection, luciferase reporter, 44 h; Potency, µM (series often up to 41.8 µM), without a hit: top-dose activity change, negative = inhibition, usual class: inhibitors; actives 3.4% (n = 340,000); also: % is scaled to controls: 0 for no effect and ±100 for the full control effect
#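 Cells (1,000/well) were plated 4 h before compound, then infected with HCVcc-Cre virus (~0.5 moi). After 44 h further culture, infection was read as luciferase luminescence following a 15 min substrate incubation at room temperature.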
# NS1 function inh = influenza NS1 inhibition; Potency, µM (highest dose often 46.1 µM), for inactives: at the top dose activity, positive = more growth; actives 0.4% (n = 270,000); AID 2326; calls by dose curve; also: actives are rising curves; nearly all actives have a fitted effect of over 50% in size
#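 Recovery from NS1-induced slow growth read by OD600 in budding yeast switched to galactose assay medium (pH 6.0, -URA) at 1:100 dilution. Compound 23 nl per well; the matching strain lacking NS1 serves as control.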
# * marks the source's active call; other numbers are inactive results; i = inactive; u = inconclusive; x = no result given. Unless noted, calls follow the shape of the dose curve; as a rule, active = well fitted inhibition curve with a large enough effect; inconclusive = small, poorly fitted or top-dose-only effect, or another doubt; inactive = no such curve, though single readings can be large or run the other way. Potency is read from the fitted curve at half-maximal effect.
SMILES,Vaccinia Venus,Pf growth 48h,Pf growth 96h,VACV mCherry inh,HCV inh,NS1 function inh
CC(N)c1csc(Nc2ccc(C(=O)NCCO)cc2)n1 (stereo not given),4%,x,x,3%,x,x
Cc1ccc(NC(=O)CN(C)c2ccc(S(=O)(=O)N3CCN(C)CC3)cn2)cc1,x,u,-34%,x,-16%,-5%
COc1ccc(OC)c(CNCCc2ccc(OC)c(OC)c2)c1,-20%,4%,u,-14%,4%,-11%
CCCn1cc(SCC(=O)Nc2ccc3c(c2)OCO3)c2ccccc21,-13%,u,10µM*,u,14µM*,-10%
COc1ccc2c(c1)-c1c(ssc1=S)C(C)(C)N2C(=O)CSC1=NCCS1,x,0%,0%,x,10µM*,u
COc1ccc(OC)c(NC(=O)N2CCc3ccccc3C2)c1,-14%,3%,-28%,-22%,-28%,-16%
CC(C)(C)c1ccc(-c2nc3c(C#N)c(-c4ccc5c(c4)OCO5)ccn3n2)cc1,x,8.3µM*,u,x,u,8%
Clc1ccc(C2[C@H]3CN(Cc4cccnc4)[C@H](c4ccccc4)C34CC2(c2ccccc2)C4)cn1 (stereo not given in full),-29%,10µM*,8.3µM*,-20%,-17%,4%
CCn1ccnc1CN1CCCCC1C(=O)Nc1ccc(Oc2cccnc2)cc1 (stereo not given),-26%,u,19%,-14%,u,2%
CCC(=O)N1CCc2cc(S(=O)(=O)CCC(=O)NCc3ccco3)ccc21,0%,-16%,u,-9%,4%,x
CCC(=O)N1CCc2cc(S(=O)(=O)CCC(=O)NCCc3ccc(OC)c(OC)c3)ccc21,-6%,-2%,0%,-8%,u,-9%
CC(C)(C)c1n[nH]c(=S)n(/N=C/c2cccs2)c1=O,-9%,8%,-27%,i,18%,2%
CCC(C(=O)NC1CCCCC1)N(Cc1cccs1)C(=O)CCC(=O)Nc1cc(C)on1 (stereo not given),-4%,u,5%,4%,11µM*,6%
CN(C)CCNC(=O)/C(=C/c1ccc(-c2cccc(Cl)c2)o1)NC(=O)c1ccccc1,-6%,13µM*,13%,-23%,11µM*,7%
Cc1cc(C)nc(N2CCC(C(=O)NCc3ccccc3F)CC2)n1,-5%,0%,-17%,i,-10%,3%
COc1ccc(C(C(=O)NC(C)(C)C)N(C(=O)CNC(=O)c2cccs2)c2ccc(C(C)C)cc2)cc1OC (stereo not given),-19%,12µM*,8.3µM*,-2%,-13%,u
CCOC(=O)C1CCN(C(=O)CNC(=O)c2nn(-c3ccc(OC)c(OC)c3)c(=O)c3ccccc23)CC1,1%,u,-14%,-9%,4%,4%
O=C(Nc1ccc(Cl)c(C(F)(F)F)c1)N1CCCC(O)C1 (stereo not given),-18%,22%,0.66µM*,x,-6%,-3%
Cc1c(CCOC(=O)c2ccc(Cl)cc2Cl)sc[n+]1CC(=O)c1ccc(Br)cc1,x,x,x,x,14µM*,x
Cc1cccc(C(=O)Nc2ccc3c(c2)CC2(C(=O)N(C)C(=O)N(C)C2=O)C2CCCN32)c1 (stereo not given),x,u,8.3µM*,x,-9%,16%
S=C(NCc1cccs1)Nc1cccc2ccccc12,-10%,15%,0%,-10%,-17%,-6%
CC1=CC(=O)c2ccccc2C1=O,-11%,u,15µM*,-13%,-6%,-22%
CCC(C)NC(=O)c1nc2c(nnn2Cc2ccccc2Cl)c(=O)[nH]1 (stereo not given),-1%,2%,17%,-14%,-16%,1%
CC(C)CC(NC(=O)c1ccccc1)C(=O)N/N=C/c1ccco1 (stereo not given),11%,-3%,3%,-7%,-4%,4%
CCc1nnc(NC(=O)c2ccc(S(=O)(=O)N3CCCC(C)C3)cc2)s1 (stereo not given),9%,20%,34%,-5%,-3%,3%
SMILES,Vaccinia Venus,Pf growth 48h,Pf growth 96h,VACV mCherry inh,HCV inh,NS1 function inh
O=C1NC(=S)N/C1=C/c1cccc([N+](=O)[O-])c1,-3%,49%,u,-2%,4%,6%
O=C(NC1CCCCC1)C1c2ccccc2OCC(=O)N1C1CC1 (stereo not given),9%,x,x,5%,x,x
COc1cccc(Cn2c(Oc3cccc(C)c3)nc3c2c(=O)n(C)c(=O)n3C)c1,-8%,u,17%,x,11µM*,-90%
O=C(C1=C[C@@H](c2csc3ccccc23)C[C@@H](OCCCCO)O1)N1CCN(Cc2ccc3c(c2)OCO3)CC1,u,u,12µM*,u,u,-11%
CCOC(=O)c1c[nH]c(=S)n(-c2ccccc2)c1=O,-8%,12%,51%,i,17%,x
Cc1ccccc1CN1C[C@@H]2C[C@@H](c3cnc(N4CCOCC4)s3)N3CCC[C@@]23C1=O,-9%,u,13%,i,u,1%
COc1cccc(NC(=S)N/N=C2\CC3CCC2(C)C3(C)C)c1 (stereo not given),-17%,10µM*,u,-19%,u,x
CCOc1ccc(CN2CCC(n3nccc3NC(=O)CCCc3ccccc3)CC2)cc1,x,u,-20%,x,u,-14%
COc1cccc(C(=O)N2CCC[C@H]2C(=O)N2CCC[C@H]2C(=O)N[C@@H](C)c2ccccc2)c1,-1%,x,x,39%,x,x
CC1Sc2ccc(S(=O)(=O)CCC(=O)Nc3ccccn3)cc2NC1=O (stereo not given),x,14%,9.3µM*,x,9%,-1%
O=C(Cc1c(F)cccc1Cl)NNC(=O)c1ccncc1,x,-7%,-25%,x,4%,x
COc1ccc(C2CC(c3cccs3)=NN2C(=O)c2ccco2)cc1OC (stereo not given),-3%,0.26µM*,0.13µM*,-2%,-19%,1%
CNc1oc(-c2ccc(Cl)cc2)nc1P(=O)(c1ccccc1)c1ccccc1,x,u,15µM*,x,u,9%
Cc1cccc(Cn2nnc3c(=O)[nH]c(C4CCCN(C(=O)c5ccccc5Cl)C4)nc32)c1 (stereo not given),-9%,x,x,-4%,x,x
CC(C)N(Cc1nccn1C)C(=O)c1cc(COc2ccc3ncccc3c2)on1,-13%,-1%,u,u,u,-3%
Cc1ccc(OCc2ccc(C(=O)Nc3nc4ccccc4n3Cc3ccccc3)o2)c([N+](=O)[O-])c1,-15%,u,x,-1%,u,8%
CN1CCN(c2ccc(NC(=O)COc3ccc4ccccc4c3)cc2)CC1,-14%,u,1%,u,u,1%
O=C(NCC1CCCO1)c1ccc(/C=N/O)nc1 (stereo not given),-4%,0%,15µM*,-19%,5%,0%
COc1cccc(-c2nc(-c3ccc4c(c3)NC(=O)CO4)cs2)c1,-15%,155%,55%,-5%,14µM*,x
CCOC(=O)CNC(=O)C1(/C=C/c2ccccc2)CC(=O)N1c1ccc(OC)cc1 (stereo not given),-16%,10µM*,u,-7%,22%,-6%
Cc1ccc(C(C[N+](=O)[O-])Sc2ccc(N)cc2)cc1 (stereo not given),-4%,u,12µM*,u,u,-45%
O=C(N/N=C/C=C/c1ccccc1)c1cccnc1,-5%,0%,0%,-12%,-3%,2%
COC(=O)c1ccccc1NC(=O)c1noc2c1CCCC2,x,30%,9.3µM*,x,u,-18%
Cc1cc(NC(=O)CCC(=O)N(Cc2ccccc2)C2(C(=O)NC3CCCCC3)CCCC2)no1,-13%,9.3µM*,u,i,-4%,1%
